# Screening results (PubChem BioAssay)
# CYP2C19 inh – human CYP2C19 inhibition; P33261; CYP2C19 Supersomes, luciferin-H EGE luminescence, 30 min; inhibition, % at 5 µM; hit rate 21% among 96,000;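 active means CYP2C19 inhibition above a set limit at 5 µM in the primary screen, cut at about 50% in these data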;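 further: plate controls were negative control wells for no effect and 2.5 mM tranylcypromine positive control for full effect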
# Target sequence (P33261 whole entry, looked up): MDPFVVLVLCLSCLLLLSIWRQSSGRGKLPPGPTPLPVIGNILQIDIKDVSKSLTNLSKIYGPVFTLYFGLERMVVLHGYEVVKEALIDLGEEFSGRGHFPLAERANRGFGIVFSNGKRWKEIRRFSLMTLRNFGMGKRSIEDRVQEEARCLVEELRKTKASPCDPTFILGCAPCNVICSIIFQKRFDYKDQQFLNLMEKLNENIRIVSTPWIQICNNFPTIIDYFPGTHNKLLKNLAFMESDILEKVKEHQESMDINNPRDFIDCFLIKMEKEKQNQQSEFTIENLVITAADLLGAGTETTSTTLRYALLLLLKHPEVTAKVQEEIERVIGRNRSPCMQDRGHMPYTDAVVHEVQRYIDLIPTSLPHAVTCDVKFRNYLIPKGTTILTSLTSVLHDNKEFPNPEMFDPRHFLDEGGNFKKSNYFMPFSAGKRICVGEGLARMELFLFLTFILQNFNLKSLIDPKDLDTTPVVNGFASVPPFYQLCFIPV
# PostGolgi ctrl – growth of the yeast control strain, post-Golgi counter-screen | efflux-deficient yeast background strain, growth absorbance A615, 16 h | inhibition, % at 10 µM | hit rate 5% among 98,000
# CYP2C9 activ – activators of human CYP2C9. P11712. recombinant CYP2C9, luciferin-H conversion, luminescence; active compounds read high; factor 1 = untreated enzyme, 0 = blocked. activation factor at 5 µM. hit rate 1.4% among 96,000;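 active means activation factor of 2 or more for CYP2C9 at a 5 µM dose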;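 further: 0 = sulfaphenazole-blocked wells and 1 = vehicle-only wells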
# PostGolgi yeast – growth inhibition of a yeast mutant, post-Golgi transport screen; post-Golgi transport phenotypic cell assay; inhibition, % at 10 µM; AID 739; hit rate 0.9% among 98,000;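 further: yeast cells grown in 1536-well plates; yeast grown about 18 h at 30C before absorbance read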
# CYP2C19 activ – increases human CYP2C19 enzyme activity | activation factor at 5 µM | AID 1025 | P33261 | 96,000 tested, under 10 active | recombinant CYP2C19, luciferin-H EGE luminescence; active compounds read high; 0 = fully inhibited enzyme, 1 = untreated enzyme;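 active means activation factor of at least 2 at 5 µM in the primary screen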;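 further: 0 = wells with 2.5 mM tranylcypromine and 1 = vehicle-only wells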
# CYP2C9 inh – human CYP2C9 inhibition | P11712 | inhibition, % at 5 µM | CYP2C9 Supersomes, luciferin-H conversion, luminescence | hit rate 20% among 96,000;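 active means blocking of liver enzyme CYP2C9 beyond about 50% at 5 µM, limit read from the data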
# Numbers without * were called inactive. An excerpt weighted towards active compounds, which were near 32% of everything screened. Unless noted, no stated cut-off is given here; in the data, active means inhibition above about 30%; inactive means the rest.
SMILES,CYP2C19 inh,PostGolgi ctrl,CYP2C9 activ,PostGolgi yeast,CYP2C19 activ,CYP2C9 inh
O=[N+]([O-])c1cc(/C=N/O)ccc1Sc1ccccc1,11,15,0.3,9,0.9,67*
Cc1cccc(-n2ncc3c(NCCc4ccc(S(N)(=O)=O)cc4)ncnc32)c1,92*,3,0,1,0.1,96*
CCN(CC)C(=O)CSc1nnc(-c2ccccc2)n1-c1ccccc1,45,4,0.6,1,0.6,39
O=C(Cc1cccs1)Nc1ccc(NC(=O)c2ccco2)cc1,13,1,0.3,14,0.9,72*
N#CC1=C(N)OC2=C(C(=O)CCC2)C1c1ccncc1 (configuration not stated),35,2,0.6,17,0.7,40
CCOC(=O)c1c(NC(=O)c2ccoc2C)sc(C(=O)N(C)C)c1C,57*,-3,0.2,8,0.4,83*
CCCOc1ccc(/C(O)=C2/C(=O)C(=O)N(CCCOC)C2c2ccncc2)cc1 (configuration not stated),-17,1,1.1,-4,1.2,-6
CCN(c1ccc(OC)cc1)c1ncnc2nc[nH]c12,-10,3,1.1,10,1.1,-8
Cc1c(C(=O)N2CCN(c3ccccc3)CC2)sc2ncnc(N3CCC(C)CC3)c12,61*,14,0.5,4,0.4,49
Cc1cccc2cc(CN(Cc3nnnn3Cc3ccco3)C3CCCC3)c3nnnn3c12,92*,43*,0.1,17,0.1,94*
Cn1c(NC(=O)c2ccccc2F)cc(=O)n(C)c1=O,-1,4,1,7,1,0
Cc1ccc(-c2nn3nnnc3c3ccccc23)cc1,12,0,1,-3,0.9,-2
COc1cc(NC(=O)CSc2nnnn2-c2ccccc2)cc(OC)c1OC,-4,2,1.1,-5,1,-6
CC(=O)Nc1cccc(C(=O)OC(C(=O)c2ccc(C)cc2)c2ccccc2)c1 (configuration not stated),36,33*,0.2,-11,0.6,76*
CCC(=O)N/C(=N/c1nc(C)cc(C)n1)Nc1cccc(OC)c1,14,10,0.8,9,0.9,17
O=C(Cn1sc2ccccc2c1=O)NC12CC3CC(CC(C3)C1)C2,39,14,0.1,2,0.6,90*
O=C(COC(=O)c1ccco1)Nc1ccc(Br)cc1,25,17,0.6,4,0.7,37
O=C(Cc1cccs1)Nc1cccc(C(=O)Nc2ccco2)c1,51*,15,0.2,-5,0.5,78*
CCOC(=O)c1cnc(-c2ccccc2)nc1Oc1ccc(Cl)cc1,5,-6,0.7,2,1,29
C=CCOc1ccccc1C1NC(=O)NC(C)=C1C(=O)NCc1ccccc1 (configuration not stated),18,3,0.6,-2,0.8,41
COc1ccc(C2=Nn3c(nnc3-c3ccncc3)SC2)cc1,34,23,0.4,1,0.7,56*
O=c1oc2c(CN3CCOCC3)c(O)ccc2c2c1CCCC2,4,4,2*,-4,1,-104
O=C(NC1CCCCC1)c1sc(=S)n2c1[nH]c(=O)c1ccccc12,72*,56*,0.1,-3,0.3,95*
O=C(NCc1cccnc1)c1cc(-c2ccco2)on1,9,9,0.7,5,0.9,34
Oc1ccc(Cl)cc1C(C#Cc1ccccc1)N1CCOCC1 (configuration not stated),37,20,0.5,-2,0.6,49
CCNC(=S)N1C2CCC1CC(NC(=O)NC1CCCCC1)C2 (configuration not stated),8,3,1.1,-20,0.9,-9
Cc1cc(Cl)ccc1Oc1ncc(-c2ccc(Cl)cc2)cn1,24,15,1,-12,0.8,3
S=C(NCc1ccccn1)Nc1ccc(Cl)cc1,60*,-6,0.7,6,0.4,28
